DRD3 agonist: activates the human D3 dopamine receptor | P35462 | D3R DiscoveRx beta-arrestin cells, luminescence, 90 min | max activation, % | 0.58% of 410,000 active | AID 652048; in the data active means max activation above about 30%; further: 0% is about no effect
Target sequence (P35462 whole entry, looked up): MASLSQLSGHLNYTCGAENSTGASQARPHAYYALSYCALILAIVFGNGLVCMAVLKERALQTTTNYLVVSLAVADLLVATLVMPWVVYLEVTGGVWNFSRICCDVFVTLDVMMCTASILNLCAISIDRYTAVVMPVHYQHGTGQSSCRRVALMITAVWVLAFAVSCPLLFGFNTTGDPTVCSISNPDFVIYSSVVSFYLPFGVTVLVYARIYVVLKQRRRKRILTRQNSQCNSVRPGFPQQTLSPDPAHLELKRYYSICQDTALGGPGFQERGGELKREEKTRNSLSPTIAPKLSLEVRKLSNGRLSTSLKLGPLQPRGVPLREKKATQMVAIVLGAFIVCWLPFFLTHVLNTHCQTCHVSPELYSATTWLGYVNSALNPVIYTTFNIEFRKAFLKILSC
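Cells at 1500/well, incubated overnight, then treated with pinned compounds (dopamine as control) for 90 min at 37 degrees C. DiscoveRx reagent added for 30 - 60 minutes at room temperature; luminescence read.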
D3 antag: D3 dopamine receptor (human) antagonism; D3R cells, DiscoveRx beta-arrestin luminescence, antagonist mode; active compounds read low; max response, negative = inhibition, %; 2.5% of 360,000 active; AID 652054; in the data active means max response below about -50%; inconclusive means no clear call, values can overlap the other calls; further: on the % scale 0 is the no-effect control and ±100 the full control effect
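Cells expressing the human receptor were seeded at 1500 cells/well, incubated overnight at 37 degrees C in 5% CO2, then exposed to library compounds with dopamine controls for 90 minutes at 37 degrees C before luminescent detection.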
IL1B secr inh: inhibitors of inflammasome signaling (IL-1 beta secretion) | THP-1 LPS/ATP IL-1B secretion, AlphaLISA, 16 h; active compounds read low | 4.7% of 360,000 active | activity change, % at 57.5 µM; in the data active means activity change below about -50%; inconclusive means mostly about -30% to -49%; further: on the % scale 0 is the no-effect control and ±100 the full control effect
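THP-1 cells pretreated 1 hr with compounds (up to 57.5 uM final), then stimulated with LPS (250 ng/mL final) plus ATP (1.25 mM final); secreted IL-1B measured by AlphaLISA after 16 hr, decreased signal indicating inhibition.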
DT40 TDP1 CPT: growth inhibition of DT40 Tdp1-/-;hTDP1 cells with camptothecin (screen for TDP1 inhibitors); Potency, µM (series often up to 46.2 µM), inactives show at the highest dose activity change, negative = growth inhibition, hits mostly inhibitors; chicken DT40 Tdp1-/-;hTDP1 cells + 20 nM CPT, ATP luminescence, 48 h; 12% of 420,000 active; further: potency means the concentration at half of the fitted maximal effect; on the % scale 0 is the no-effect control and ±100 the full control effect; nearly all actives have a fitted effect of over 55% in size
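Chicken DT40 Tdp1-/- cells stably complemented with human TDP1 were seeded at 400 cells/well in medium containing 20 nM camptothecin, exposed to pin-transferred compounds, and grown at 37 °C for at least 48 hr. Viability was read as ATP luminescence.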
ClpP mod: qHTS Assay for Activators of ClpP. ATP-dependent Clp protease proteolytic subunit (Bacillus subtilis (strain 168)), P80244. purified B. subtilis ClpP, FRET peptide cleavage, 20 min. Potency, µM (titrated, usually from 57.5 µM), for inactives: top-dose activity change, negative = active. 1.9% of 340,000 active; active means well fitted falling curve with a large enough effect; inconclusive means small, poorly fitted or top-dose-only effect; inactive means no such curve, though single readings can be large or run the other way; further: potency means the concentration at half of the fitted maximal effect; the source files actives as falling curves though it sought activators and does not explain the sign; nearly all actives have a fitted effect of over 65% in size
Target sequence (P80244 whole entry, looked up): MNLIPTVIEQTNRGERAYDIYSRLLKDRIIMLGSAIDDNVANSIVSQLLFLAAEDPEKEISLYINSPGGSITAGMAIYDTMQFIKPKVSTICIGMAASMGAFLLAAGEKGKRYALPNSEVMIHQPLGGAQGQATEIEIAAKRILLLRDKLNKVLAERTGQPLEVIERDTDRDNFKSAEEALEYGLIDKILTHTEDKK
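ClpP 10 microg/mL final, pH 8 Tris/KCl buffer with BSA, glycerol, Tween-20; compound pinned in; FRET-FV substrate; RT 20 min; Ex320/Em430; ΔFRET vs ADEP 5.8 microM, DMSO, no enzyme.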
DT40 TDP1 no CPT: qHTS for Inhibitors of human tyrosyl-DNA phosphodiesterase 1 (TDP1): qHTS in cells in absence of CPT; DT40 Tdp1-/- hTDP1 cells, no CPT, ATP luminescence, 48 h; Potency, µM (titrated, usually from 46.2 µM), inactives show at the highest dose activity change, negative = growth inhibition, hits mostly inhibitors; 15% of 420,000 active; AID 686978, 2013; further: potency means the concentration at half of the fitted maximal effect; on the % scale 0 is the no-effect control and ±100 the full control effect; nearly all actives have a fitted effect of over 55% in size
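Growth kinetics read by CellTiter-Glo luminescence after ≥48 hr at 37 °C. Cells: DT40 Tdp1-/- stably carrying human TDP1, 400 per well, compound exposure in the absence of CPT (DMSO vehicle).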
* = called active by the depositor. Only some compounds are listed: those with a hit (about 21% of all), similar ones and a draw of the others. Unless noted, the call rests on the fitted dose curve; in most records, active means well fitted inhibition curve with a large enough effect; inconclusive means small, poorly fitted or top-dose-only effect; inactive means flat fitted curve, though single readings scatter.

How did Fc1cccc(-c2nnn3c2nc(NCc2ccc4c(c2)OCO4)c2ccccc23)c1 do in these assays?
DRD3 agonist: 5; DT40 TDP1 CPT: -7%; ClpP mod: -5%; DT40 TDP1 no CPT: inconclusive

How did COc1ccc(-c2csc(NC(=O)CN3C(=O)NC4(CCCC4)C3=O)n2)c(OC)c1 do in these assays?
DRD3 agonist: 1; D3 antag: -10; IL1B secr inh: inconclusive; DT40 TDP1 CPT: inconclusive; ClpP mod: -4%; DT40 TDP1 no CPT: inconclusive

Results for COc1ccc(CN2C(=O)c3cccnc3C2=O)cc1S(=O)(=O)NC1CCCCC1C (centres undefined) ?
DRD3 agonist: 0; D3 antag: -1; IL1B secr inh: 11; DT40 TDP1 CPT: 11%; ClpP mod: 0%; DT40 TDP1 no CPT: 10%

How did CC(Oc1ccc2c(c1)c1ccnc3c4ccccc4c(=O)n2c13)C(=O)NCCN1CCOCC1 (centres undefined) do in these assays?
DRD3 agonist: -53; D3 antag: -12; IL1B secr inh: -51*; DT40 TDP1 CPT: 8.2µM*; ClpP mod: 4%; DT40 TDP1 no CPT: 7.3µM*

What do the screens show for `COc1ccc(NC(=O)N2CC[C@@]3(CCCN(C(=O)c4ccncc4)C3)C2)cc1`?
DT40 TDP1 CPT: 9%; DT40 TDP1 no CPT: 1%

What do the screens show for `CCN1C(=O)CC(N2CCC(C(=O)OC)CC2)C1=O` (centres undefined)?
DRD3 agonist: 3; D3 antag: 14; IL1B secr inh: 10; DT40 TDP1 CPT: 13%; ClpP mod: -3%; DT40 TDP1 no CPT: -17%

How did Cc1ccc(S(=O)(=O)N2CCN(C(=O)c3cc4c(s3)CCC(C)C4)CC2)cc1 (centres undefined) do in these assays?
DRD3 agonist: 3; D3 antag: 0; IL1B secr inh: 6; DT40 TDP1 CPT: inconclusive; ClpP mod: -3%; DT40 TDP1 no CPT: 16µM*

Results for COc1ccc(Cn2c(=O)[nH]c3cc(C(=O)N4CCN(c5cc(C)ccc5C)CC4)ccc3c2=O)cc1 ?
DRD3 agonist: 4; DT40 TDP1 CPT: inconclusive; ClpP mod: -2%; DT40 TDP1 no CPT: inconclusive

What do the screens show for `CC(C)(C)c1cc(NC(=O)CSc2nnc(N)s2)n(-c2ccccc2)n1`?
DRD3 agonist: -8; D3 antag: 0; IL1B secr inh: 12; DT40 TDP1 CPT: -5%; ClpP mod: 28µM*; DT40 TDP1 no CPT: -28%

Results for COCCn1c(=O)c(-c2cc(F)cc(F)c2)nc2cnc(N3CCOCC3)nc21 ?
DT40 TDP1 CPT: 0%; DT40 TDP1 no CPT: 2%

What do the screens show for `COc1ccc(/C=C/c2nc(C#N)c(N3CCCCC3)o2)cc1OC`?
DRD3 agonist: -16; DT40 TDP1 CPT: 23µM*; ClpP mod: 4%; DT40 TDP1 no CPT: 16µM*

How did C=CCn1c(SCC(=O)c2ccc(O)c(O)c2)nnc1-c1cccc(Cl)c1 do in these assays?
DRD3 agonist: 1; D3 antag: -7; IL1B secr inh: -6; DT40 TDP1 CPT: 15µM*; ClpP mod: -5%; DT40 TDP1 no CPT: 15µM*

Results for O=c1cc(-c2ccc(O)cc2)oc2cc(O)c(C3OC(CO)C(O)C(O)C3O)c(O)c12 (centres undefined) ?
DRD3 agonist: -26; D3 antag: -64*; IL1B secr inh: 49; DT40 TDP1 CPT: -28%; ClpP mod: -23%; DT40 TDP1 no CPT: inconclusive

Results for COc1ccc(CCNC(=O)[C@@H](NC(=O)N2CCn3c2nc2ccccc23)C(C)C)cc1OC ?
DRD3 agonist: -2; D3 antag: -3; IL1B secr inh: -13; DT40 TDP1 CPT: inconclusive; ClpP mod: -2%; DT40 TDP1 no CPT: inconclusive

Results for O=C(CN1C(=O)S/C(=C/c2ccncc2)C1=O)Nc1ccccc1 ?
DRD3 agonist: 2; D3 antag: 7; IL1B secr inh: -16; DT40 TDP1 CPT: 23µM*; ClpP mod: -5%; DT40 TDP1 no CPT: inconclusive

Results for CN1CCN(c2nc(-c3cccs3)cc(C(F)(F)F)n2)CC1 ?
DRD3 agonist: -5; D3 antag: -94*; IL1B secr inh: inconclusive; DT40 TDP1 CPT: inconclusive; ClpP mod: -14%; DT40 TDP1 no CPT: inconclusive

Results for CC1Cc2ccccc2N1C(=S)NC(=O)c1cccc(Br)c1 (centres undefined) ?
DRD3 agonist: 12; D3 antag: 13; IL1B secr inh: 22; DT40 TDP1 CPT: 21µM*; ClpP mod: 1%; DT40 TDP1 no CPT: 15µM*

How did CCC/C=C/c1ccc(CN2C(C(C)C)C(=O)N(Cc3cn(Cc4ccco4)nn3)CCS2(=O)=O)cc1 (centres undefined) do in these assays?
DRD3 agonist: 0; D3 antag: 2; IL1B secr inh: inconclusive; DT40 TDP1 CPT: inconclusive; ClpP mod: 0%; DT40 TDP1 no CPT: 23µM*

Results for COc1cc(OC)nc(Nc2nc(C(N)Cc3ccccc3)cs2)n1 (centres undefined) ?
DRD3 agonist: -10; D3 antag: inconclusive; IL1B secr inh: 0; DT40 TDP1 CPT: inconclusive; ClpP mod: -4%; DT40 TDP1 no CPT: 18µM*

How did COc1ccc(NC(=O)c2cccc(OS(=O)(=O)N(C)C)c2)cc1 do in these assays?
DRD3 agonist: 0; D3 antag: 0; IL1B secr inh: -12; DT40 TDP1 CPT: 18µM*; DT40 TDP1 no CPT: 5.2µM*

Results for COc1ccc(-c2nc3c4ccccc4ccn3c2CC2CCCCC2)cc1OC ?
DRD3 agonist: -23; D3 antag: inconclusive; IL1B secr inh: 5; DT40 TDP1 CPT: inconclusive; ClpP mod: 4%; DT40 TDP1 no CPT: 23µM*

How did CCCCNc1nnc(SCC(=O)N2CCN(S(=O)(=O)c3ccc4ccccc4c3)CC2)s1 do in these assays?
DRD3 agonist: 2; D3 antag: 2; IL1B secr inh: -54*; DT40 TDP1 CPT: inconclusive; ClpP mod: 0%; DT40 TDP1 no CPT: 23µM*

Screens as filed in PubChem BioAssay.
